Results taken from PubChem BioAssay AID1159580 (chemical genetic matrix, 2015).
“And” between values parts separate entries of the source, which are not always exact repeats. Identical values can stand only once. Out of some 5,500 compounds screened, about 2,000 (36%) were called active. Roughly 18% stayed inconclusive and do not appear here. Rule as the data show it: active = normalized growth mostly below about 0.91 (no sharp cut-off); inconclusive = no clear call, values can overlap the other calls; inactive = mostly above about 0.92. This is one part of the list.

Assay: chemical genetic growth profiling, strain panel (AID 1159580);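 also: tested at 20 µM; growth read once vehicle control cultures reached saturation at 30 °C; 1 = growth at the plate median or of vehicle wells; lower values mean less growth of the strain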
Settings: S. cerevisiae deletion strains, growth OD

Measured: normalized growth

COC1=CC23CCCN2CCc2cc4c(cc2C3C1O)OCO4 (stereo not drawn)
inactive: locus YAL013W, strain DEP1, stronger effect = lower value 1.01 | locus YAL021C, strain ccr4, stronger effect = lower value 1.02 | locus YAL026C, strain drs2, stronger effect = lower value 1.03 | locus YAL030W, strain snc1, stronger effect = lower value 1.02 | locus YBL061C, strain skt5, stronger effect = lower value 1.03 | locus YBR009C, strain hhf1, stronger effect = lower value 1.04 | locus YBR021W, strain FUR4, stronger effect = lower value 1.01 | locus YBR023C, strain chs3, stronger effect = lower value 1.05 | locus YBR171W, strain sec66, stronger effect = lower value 1.06 | locus YBR229C, strain ROT2, stronger effect = lower value 1.01 | locus YBR231C, strain swc5, stronger effect = lower value 1.02 | locus YBR279W, strain paf1, stronger effect = lower value 1.03 | locus YCL011C, strain gbp2, stronger effect = lower value 1.02 | locus YCL016C, strain dcc1, stronger effect = lower value 1.03 | locus YCL029C, strain bik1, stronger effect = lower value 1.01 | locus YCL061C, strain MRC1, stronger effect = lower value 1.03 | locus YCL069W, strain vba3, stronger effect = lower value 1.02 | locus YCR088W, strain abp1, stronger effect = lower value 1.03 | locus YDL005C, strain med2, stronger effect = lower value 1.02 | locus YDL035C, strain GPR1, stronger effect = lower value 0.995 | locus YDL040C, strain nat1, stronger effect = lower value 1.02 | locus YDL074C, strain BRE1, stronger effect = lower value 1.04 | locus YDL101C, strain DUN1, stronger effect = lower value 1 | locus YDL185W, strain tfp1, stronger effect = lower value 1.01 | locus YDL192W, strain arf1, stronger effect = lower value 1 | locus YDR001C, strain nth1, stronger effect = lower value 1.02 | locus YDR069C, strain doa4, stronger effect = lower value 1.04 | locus YDR101C, strain arx1, stronger effect = lower value 1.01 | locus YDR137W, strain rgp1, stronger effect = lower value 1.05 | locus YDR150W, strain NUM1, stronger effect = lower value 1.01 | locus YDR159W, strain sac3, stronger effect = lower value 1.04 | locus YDR162C, strain NBP2, stronger effect = lower value 1.01 | locus YDR195W, strain ref2 1.01 | locus YDR297W, strain sur2, stronger effect = lower value 1.02 | locus YDR318W, strain mcm21, stronger effect = lower value 0.987 | locus YDR334W, strain swr1, stronger effect = lower value 1.03 | locus YDR335W, strain msn5, stronger effect = lower value 1.03 | locus YDR388W, stronger effect = lower value 1.01 | locus YDR392W, strain spt3, stronger effect = lower value 0.971 | locus YDR502C, strain sam2, stronger effect = lower value 0.995 | locus YEL003W, strain gim4, stronger effect = lower value 1.02 | locus YEL037C, strain rad23, stronger effect = lower value 1.02 | locus YEL061C, strain CIN8 (second series), stronger effect = lower value 1.02 | locus YEL061C, strain CIN8, stronger effect = lower value 1.01 | locus YER015W, strain faa2, stronger effect = lower value 1.02 | locus YER016W, strain bim1, stronger effect = lower value 1.02 | locus YER110C, stronger effect = lower value 1.01 | locus YER111C, strain swi4, stronger effect = lower value 1.03 | locus YER155C, strain BEM2 (second series), stronger effect = lower value 1.04 | locus YER155C, strain BEM2, stronger effect = lower value 1 | locus YER167W, strain BCK2, stronger effect = lower value 1 | locus YFR010W, strain ubp6, stronger effect = lower value 1.03 | locus YGL078C, strain dbp3, stronger effect = lower value 0.997 | locus YGL086W, strain mad1, stronger effect = lower value 1.03 | locus YGL167C, strain pmr1, stronger effect = lower value 1.03 | locus YGL173C, strain kem1, stronger effect = lower value 1.04 | locus YGL227W, strain vid30, stronger effect = lower value 1.02 | locus YGL240W, strain doc1, stronger effect = lower value 1.04 | locus YGL248W, strain PDE1, stronger effect = lower value 0.988 | locus YGL253W, strain hxk2, stronger effect = lower value 1.03 | locus YGR078C, strain PAC10, stronger effect = lower value 1 | locus YGR135W, strain pre9, stronger effect = lower value 0.986 | locus YGR229C, strain SMI1, stronger effect = lower value 1 | locus YGR252W, strain gcn5, stronger effect = lower value 0.952 | locus YHR013C, strain ard1, stronger effect = lower value 1.04 | locus YHR027C, strain rpn1, stronger effect = lower value 1.06 | locus YHR030C, strain SLT2, stronger effect = lower value 1.01 and 0.963 | locus YHR079C, strain IRE1 (second series), stronger effect = lower value 1.01 | locus YHR079C, strain IRE1, stronger effect = lower value 0.967 | locus YHR094C, strain hxt1, stronger effect = lower value 1.01 | locus YHR129C, strain ARP1, stronger effect = lower value 1.01 | locus YHR142W, strain chs7, stronger effect = lower value 1.05 | locus YHR200W, strain rpn10, stronger effect = lower value 1.01 | locus YIL066C, strain RNR3, stronger effect = lower value 1.01 | locus YIL073C, strain SPO22, stronger effect = lower value 1.04 | locus YIL125W, strain kgd1, stronger effect = lower value 1.01 | locus YIR030C, strain dcg1, stronger effect = lower value 1.01 | locus YJL092W, strain hpr5, stronger effect = lower value 1.02 | locus YJL095W, strain BCK1 (second series), stronger effect = lower value 1.02 | locus YJL095W, strain BCK1, stronger effect = lower value 0.983 and 0.975 | locus YJL115W, strain asf1, stronger effect = lower value 1.01 | locus YJL129C, strain trk1, stronger effect = lower value 1.03 | locus YJL134W, strain LCB3, stronger effect = lower value 1.01 | locus YJL154C, strain vps35, stronger effect = lower value 1.02 | locus YJL164C, strain tpk1, stronger effect = lower value 1.03 | locus YJL166W, strain qcr8, stronger effect = lower value 1.03 | locus YJL168C, strain set2, stronger effect = lower value 1 | locus YJL187C, strain SWE1 (second series), stronger effect = lower value 1
